JMJD2A Tudor inh = JMJD2A Tudor domain (human) inhibition; O75164; AlphaScreen JMJD2A-Tudor / H3K4me3 peptide binding; Potency, µM (doses to about 114 µM), for the others: top-dose activity change, negative = inhibition, actives largely listed as inhibitors; hit rate 4.4% among 390,000; further: on the % scale 0 is the no-effect control and ±100 the full control effect; nearly all actives have a fitted effect of over 50% in size
GLS inhibitor = glutaminase GLS (human) inhibition. hit rate 0.21% among 410,000. Potency, µM (top dose mostly 45.5 µM), inactives show at the highest dose activity change, negative = inhibition, hits mostly inhibitors. GLS enzymatic activity, qHTS titration; further: on the % scale 0 is the no-effect control and ±100 the full control effect
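hKGA in 45 mM KH2PO4 (pH 8.2), 0.02% Tween-20 with compound, then 1mM L-Glutamine (stock as added) plus glutamate oxidase/HRP/Amplex red coupling mix. Fluorescence read initially and after 30 min at RT; signal change reflects glutamate formation.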
G9a block = inhibitors of human histone lysine methyltransferase G9a | Q96KQ7 | G9a H3K9 monomethylation, AlphaScreen, 2 h | Potency, µM (highest dose often 102 µM), for the others: top-dose activity, negative = inhibition, actives largely listed as inhibitors | hit rate 8.8% among 350,000; further: on the % scale 0 is the no-effect control and ±100 the full control effect; nearly all actives have a fitted effect of over 75% in size
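Readings reflect AlphaScreen signal from monomethyl-H3K9 antibody detection. HMT at 20 nM; substrate b-H3K9 500 nM; cofactor SAM 20 uM; 2 h RT reaction; compounds tested as titrations in qHTS with 15 min preincubation.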
BAZ2B inh = inhibitors of human BAZ2B bromodomain; Q9UIF8; AlphaScreen BAZ2B-H3K14Ac peptide displacement; Potency, µM (highest dose often 114 µM), for inactives: at the highest dose activity change, negative = inhibition, most hits filed as inhibitors; hit rate 4.4% among 360,000; further: on the % scale 0 is the no-effect control and ±100 the full control effect; nearly all actives have a fitted effect of over 60% in size
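AlphaScreen luminescence quantifies BAZ2B engagement of H3K14Ac peptide; the protein and biotinylated peptide are both at 50 nM final, buffer PBS pH 7.4 with 0.01% Tween-20, all steps at room temperature.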
HP1b chromo inh = inhibitors of HP1-beta chromodomain binding to methylated histone tails; hit rate 0.56% among 390,000; AlphaScreen HP1-beta / biotin-H3K9me3 peptide binding; P83916; Potency, µM (top dose mostly 114 µM), for the others: at the top dose activity change, negative = inhibition, most hits filed as inhibitors; further: nearly all actives have a fitted effect of over 70% in size
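AlphaScreen: HP1-beta (50 nM) preformed 30 min with biotin-H3(1-18)K9me3 peptide (50 nM) in PBS pH 7.4, 0.01% Tween-20. Compound added for 30 min at RT, then streptavidin donor/nickel chelate acceptor beads (10 ug/mL) for 30 min.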
* marks the source's active call; other numbers are inactive results; [ ] = dose if it differs, or a comment. Compounds with a hit are over-represented: about 10% of the library has one in this group of screens. The call rests on the fitted dose curve; in most records, active means well fitted curve in the direction sought with a large enough effect; inconclusive means small, poorly fitted or top-dose-only effect, or another doubt; inactive means no such curve, though single readings can be large; an effect the other way counts as inactive or inconclusive. Potency means the concentration at half of the fitted maximal effect.

Screening Cc1ccccc1NC(=O)Cn1c(SCC(=O)Nc2ccc(F)cc2)nc2ccccc21 returned JMJD2A Tudor inh 4%, GLS inhibitor -2%, G9a block 4%[12.7 µM], BAZ2B inh -16% and HP1b chromo inh 43%.
O=C(CCNS(=O)(=O)c1ccc2c(c1)CCCC(=O)N2)Nc1cccc(Cl)c1 was read as JMJD2A Tudor inh -24%, GLS inhibitor -8%, G9a block -2%[59 µM], BAZ2B inh 5%[57.1 µM] and HP1b chromo inh -1%.
COc1ccc(S(=O)(=O)c2c(Nc3c(C)cccc3C)sc(C(=O)c3ccc(F)cc3)c2N)cc1 was read as JMJD2A Tudor inh inconclusive, GLS inhibitor 4%, G9a block 0%[59 µM], BAZ2B inh -31% and HP1b chromo inh 6%[57 µM].
For CC(C)c1ccc(NC(=O)c2csnn2)cc1 the results were JMJD2A Tudor inh -16%, GLS inhibitor -5%, G9a block -14%[12.7 µM], BAZ2B inh -27% and HP1b chromo inh 9%.
Screening O=C(Cn1c2ccccc2c(=O)c2ccccc21)Nc1cccc(F)c1 returned JMJD2A Tudor inh 16µM*, GLS inhibitor -17%, G9a block 13%, BAZ2B inh -7% and HP1b chromo inh 6%.
For Cc1ccccc1C(=O)Nc1ccc2c(C#N)c3nc4ccccc4nc3n2c1 the results were JMJD2A Tudor inh -32%, GLS inhibitor 1%, G9a block 5µM*, BAZ2B inh 50µM* and HP1b chromo inh -10%.
For [N-]=[N+]=CC(=O)CCCN1C(=O)c2ccccc2C1=O the results were JMJD2A Tudor inh -5%[57.1 µM], GLS inhibitor -6%, G9a block 6%[59 µM], BAZ2B inh 12% and HP1b chromo inh 18%.
Screening Nc1nc(-c2cccs2)c(-c2cccs2)s1 returned JMJD2A Tudor inh -26%, GLS inhibitor -11%, G9a block inconclusive, BAZ2B inh inconclusive and HP1b chromo inh inconclusive.
Screening CCOc1ccc(C(=O)N/N=C/c2cccc3cccnc23)cc1 returned JMJD2A Tudor inh 79µM*, GLS inhibitor 2%, G9a block 22%[59 µM], BAZ2B inh 20µM* and HP1b chromo inh 24%.
For COc1ccc(OC)c(C2C(C(=O)c3cccs3)=C(O)C(=O)N2CCN(C)C)c1 (centres undefined) the results were JMJD2A Tudor inh -24%, GLS inhibitor 24%, G9a block 50µM*, BAZ2B inh 12% and HP1b chromo inh 24%.
For NNc1nc2ccc(Cl)cc2s1 the results were JMJD2A Tudor inh 79µM*, GLS inhibitor -4%, G9a block 56µM*, BAZ2B inh 50µM* and HP1b chromo inh -20%.
`CCc1cccc(CN2CCC(CNC(=O)Nc3ccc(Cl)cc3)CC2)c1` gave JMJD2A Tudor inh -19%, GLS inhibitor -1%, G9a block -13%, BAZ2B inh 50µM* and HP1b chromo inh 27%.
Screening O=C(CNC(=O)C1CCCC1)OC(C(=O)Nc1cc(C(F)(F)F)ccc1Cl)c1ccccc1 (centres undefined) returned JMJD2A Tudor inh -11%.
`O=C(CCn1c(=O)oc2ccccc21)NCc1ccc2c(c1)OCO2` gave JMJD2A Tudor inh 8%, GLS inhibitor -3%, G9a block 3%, BAZ2B inh 5% and HP1b chromo inh 30%.
For COc1ccc(CCn2c3c(c(=O)[nH]c2=S)CN(CC(C)C)CN3)cc1OC the results were JMJD2A Tudor inh -5% and HP1b chromo inh 35%.
`COC(=O)c1ccc2c(=O)n(NC(C)=O)c(=S)[nH]c2c1` gave JMJD2A Tudor inh 3.5µM*, GLS inhibitor 4%, G9a block inconclusive, BAZ2B inh 50µM* and HP1b chromo inh inconclusive.
`Cc1sc(NC(=O)c2cccs2)c(C(N)=O)c1C` gave JMJD2A Tudor inh -21%, GLS inhibitor 0%, G9a block 4µM*, BAZ2B inh -6% and HP1b chromo inh inconclusive.
Screening Cc1ccc(C(C(=O)NC2CCCCC2)N(C(=O)c2csnn2)C2CC2)cc1 (centres undefined) returned JMJD2A Tudor inh -15%, GLS inhibitor -6%, G9a block -3%, BAZ2B inh -13% and HP1b chromo inh 10%.
Screening c1ccc2c(c1)CCCN2c1nc2ccccc2n2cnnc12 returned JMJD2A Tudor inh -14%, GLS inhibitor 1%, G9a block 4%, BAZ2B inh 0% and HP1b chromo inh 42%.

Assay outcomes as filed in PubChem BioAssay.
